Laboratory results taken from ChEMBL document CHEMBL3988442, “University of Dundee, Small-Polar-MMV Screening Library” (2021).
For some assays here: Results with a measured potency or affinity are listed apart.

Tests used:
Set-up in all cases: scale not given: direction of the effect not stated beside the values
[1] = molecular target: Protein translocase subunit SecA (Escherichia coli (strain K12)) (UniProt P10408); assay: Assay to Identify E. coli SecA ATPase Inhibitors; type: functional; conditions: 30 µM
[2] = molecular target: T1, Ubiquitin-activating enzyme e1, putative (Leishmania donovani (strain BPK282A1)) (UniProt E9BSI1); assay: Leishmania donovani Ubiquitin Activating Enzyme (LdE1); type: functional; conditions: 30 µM
T1 sequence (whole entry): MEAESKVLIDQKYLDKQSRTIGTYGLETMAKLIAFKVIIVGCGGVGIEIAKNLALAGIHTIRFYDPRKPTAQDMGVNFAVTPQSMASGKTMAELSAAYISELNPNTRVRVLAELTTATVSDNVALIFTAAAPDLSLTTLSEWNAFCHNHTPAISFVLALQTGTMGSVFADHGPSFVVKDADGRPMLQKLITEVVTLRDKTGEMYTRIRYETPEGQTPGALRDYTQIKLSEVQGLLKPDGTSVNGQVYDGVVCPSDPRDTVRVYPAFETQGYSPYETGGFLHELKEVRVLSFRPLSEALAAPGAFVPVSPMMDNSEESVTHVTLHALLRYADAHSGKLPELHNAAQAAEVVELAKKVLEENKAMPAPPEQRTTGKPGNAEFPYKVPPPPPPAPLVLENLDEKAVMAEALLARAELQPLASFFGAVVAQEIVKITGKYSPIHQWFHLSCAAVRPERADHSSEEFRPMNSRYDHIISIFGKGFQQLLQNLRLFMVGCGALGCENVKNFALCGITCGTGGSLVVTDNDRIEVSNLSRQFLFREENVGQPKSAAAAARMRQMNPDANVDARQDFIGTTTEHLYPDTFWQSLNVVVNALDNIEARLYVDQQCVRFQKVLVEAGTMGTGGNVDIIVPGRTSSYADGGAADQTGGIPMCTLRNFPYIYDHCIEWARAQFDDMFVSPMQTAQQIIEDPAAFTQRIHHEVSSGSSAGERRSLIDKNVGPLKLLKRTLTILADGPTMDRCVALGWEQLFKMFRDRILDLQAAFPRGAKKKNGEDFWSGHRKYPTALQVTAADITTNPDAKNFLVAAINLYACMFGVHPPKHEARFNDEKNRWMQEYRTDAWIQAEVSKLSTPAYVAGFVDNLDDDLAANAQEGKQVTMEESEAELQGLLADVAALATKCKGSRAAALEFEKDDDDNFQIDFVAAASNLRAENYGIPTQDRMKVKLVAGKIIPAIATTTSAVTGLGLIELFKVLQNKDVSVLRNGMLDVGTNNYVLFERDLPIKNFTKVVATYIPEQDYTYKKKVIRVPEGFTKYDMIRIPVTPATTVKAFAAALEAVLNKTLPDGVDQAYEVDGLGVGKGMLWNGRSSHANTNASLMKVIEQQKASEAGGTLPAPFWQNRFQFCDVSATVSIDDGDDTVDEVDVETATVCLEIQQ

[3] = molecular target: AMP-activated protein kinase, AMPK (Homo sapiens) (UniProt P54646+O43741+P54619+Q9UGJ0+Q9Y478+Q13131+Q9UGI9); assay: AMP-dependent Kinase enzyme assay. An in vitro enzyme assay that detects ADP turnover that is directly proportional to AMPK activity. This uses naive AMPK that is activated during the assay with MK-8722; type: functional; conditions: 30 µM
[4] = molecular target: Sialic acid-binding Ig-like lectin 9 (Homo sapiens) (UniProt Q9Y336); assay: Hs-Siglec9 ALPHAscreen SOP 20170721; conditions: 10 µM
[5] = system: Trypanosoma cruzi; assay: Trypanosoma cruzi phosphomannomutase and mannose-1-phosphate guanylyltransferase assay; type: functional; conditions: 10 µM
[6] = molecular target: T2, Arginase-2, mitochondrial (Homo sapiens) (UniProt P78540); assay: in vitro enzyme assay to detect the production of urea directly proportional to the activity of Arginase II; type: functional; conditions: 33.3 µM; also: in the data most compounds retested in dose-response had high values
T2 sequence (whole entry): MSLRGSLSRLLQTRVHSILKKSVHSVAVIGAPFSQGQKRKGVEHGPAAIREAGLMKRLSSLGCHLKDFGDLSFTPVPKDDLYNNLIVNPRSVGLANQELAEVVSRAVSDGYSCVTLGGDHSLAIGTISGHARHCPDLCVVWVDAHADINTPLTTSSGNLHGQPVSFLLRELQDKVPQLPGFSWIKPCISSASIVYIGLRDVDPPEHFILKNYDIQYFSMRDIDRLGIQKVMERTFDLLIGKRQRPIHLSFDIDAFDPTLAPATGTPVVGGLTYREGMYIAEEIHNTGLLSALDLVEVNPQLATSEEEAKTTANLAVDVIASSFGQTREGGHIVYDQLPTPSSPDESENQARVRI

[7] = molecular target: T3, Proteasome subunit beta (Trypanosoma cruzi) (UniProt O96673); assay: Trypanosoma cruzi proteasome chymotrypsin-like activity (TcProtChymo) assay.; also: in the data most compounds retested in dose-response had high values; type: functional; conditions: 9.37 µM
T3 sequence (whole entry): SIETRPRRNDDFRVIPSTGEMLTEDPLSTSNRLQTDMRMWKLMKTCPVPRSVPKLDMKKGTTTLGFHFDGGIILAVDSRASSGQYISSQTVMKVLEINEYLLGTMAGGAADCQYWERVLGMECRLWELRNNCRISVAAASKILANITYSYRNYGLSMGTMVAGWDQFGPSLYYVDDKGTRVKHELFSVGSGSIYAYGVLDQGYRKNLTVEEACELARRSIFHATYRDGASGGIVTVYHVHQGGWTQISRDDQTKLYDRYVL

[8] = organism: Homo sapiens; assay: To identify inhibition of the IFN signalling (Jak-Stat) pathway via expression of an eGFP reporter gene under the control of an IFN-stimulated response element (ISRE) containing MxA promoter.; type: functional; conditions: 30 µM
[9] = molecular target: T4, Tyrosyl-tRNA synthetase, putative (Trypanosoma cruzi (strain CL Brener)) (UniProt Q4DSP6); assay: Trypanosoma cruzi tyrosyl tRNA synthetase (TcYRS) _High Tyrosine SOP; type: functional; conditions: 30 µM; also: in the data most compounds retested in dose-response had high values
T4 sequence (whole entry): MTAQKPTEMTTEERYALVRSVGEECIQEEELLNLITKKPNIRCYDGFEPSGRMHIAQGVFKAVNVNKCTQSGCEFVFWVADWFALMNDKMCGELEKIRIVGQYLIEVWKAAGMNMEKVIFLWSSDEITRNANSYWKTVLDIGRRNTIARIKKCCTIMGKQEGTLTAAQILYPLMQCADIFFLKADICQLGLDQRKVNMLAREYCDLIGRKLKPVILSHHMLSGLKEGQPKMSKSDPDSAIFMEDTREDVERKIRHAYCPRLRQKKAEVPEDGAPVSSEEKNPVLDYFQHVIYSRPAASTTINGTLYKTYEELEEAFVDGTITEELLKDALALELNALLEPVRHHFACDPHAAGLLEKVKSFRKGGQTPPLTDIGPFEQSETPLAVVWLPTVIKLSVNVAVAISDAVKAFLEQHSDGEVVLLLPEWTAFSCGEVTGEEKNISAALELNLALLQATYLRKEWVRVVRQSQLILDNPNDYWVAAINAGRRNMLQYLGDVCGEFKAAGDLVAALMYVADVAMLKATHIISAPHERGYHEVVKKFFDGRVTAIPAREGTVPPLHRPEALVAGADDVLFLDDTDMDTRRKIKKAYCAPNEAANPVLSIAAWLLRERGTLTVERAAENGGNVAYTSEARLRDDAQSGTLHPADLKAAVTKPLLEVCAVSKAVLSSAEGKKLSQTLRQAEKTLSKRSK

[10] = molecular target: T4, Tyrosyl-tRNA synthetase, putative (Trypanosoma cruzi (strain CL Brener)); assay: Trypanosoma cruzi tyrosyl tRNA synthetase (TcYRS) SOP; type: functional; conditions: 30 µM
[11] = molecular target: Chromo domain-containing protein 1 (Saccharomyces cerevisiae (strain ATCC 204508 / S288c) (Baker's yeast)) (UniProt P32657); assay: ScCHD-1 Enzyme Inhibition Assay; type: functional; conditions: 30 µM; also: in the data most compounds retested in dose-response had high values
Chromo domain-containing protein 1 (Saccharomyces cerevisiae (strain ATCC 204508 / S288c) (Baker's yeast)), sequence (P32657 whole entry, the tested form may be a part): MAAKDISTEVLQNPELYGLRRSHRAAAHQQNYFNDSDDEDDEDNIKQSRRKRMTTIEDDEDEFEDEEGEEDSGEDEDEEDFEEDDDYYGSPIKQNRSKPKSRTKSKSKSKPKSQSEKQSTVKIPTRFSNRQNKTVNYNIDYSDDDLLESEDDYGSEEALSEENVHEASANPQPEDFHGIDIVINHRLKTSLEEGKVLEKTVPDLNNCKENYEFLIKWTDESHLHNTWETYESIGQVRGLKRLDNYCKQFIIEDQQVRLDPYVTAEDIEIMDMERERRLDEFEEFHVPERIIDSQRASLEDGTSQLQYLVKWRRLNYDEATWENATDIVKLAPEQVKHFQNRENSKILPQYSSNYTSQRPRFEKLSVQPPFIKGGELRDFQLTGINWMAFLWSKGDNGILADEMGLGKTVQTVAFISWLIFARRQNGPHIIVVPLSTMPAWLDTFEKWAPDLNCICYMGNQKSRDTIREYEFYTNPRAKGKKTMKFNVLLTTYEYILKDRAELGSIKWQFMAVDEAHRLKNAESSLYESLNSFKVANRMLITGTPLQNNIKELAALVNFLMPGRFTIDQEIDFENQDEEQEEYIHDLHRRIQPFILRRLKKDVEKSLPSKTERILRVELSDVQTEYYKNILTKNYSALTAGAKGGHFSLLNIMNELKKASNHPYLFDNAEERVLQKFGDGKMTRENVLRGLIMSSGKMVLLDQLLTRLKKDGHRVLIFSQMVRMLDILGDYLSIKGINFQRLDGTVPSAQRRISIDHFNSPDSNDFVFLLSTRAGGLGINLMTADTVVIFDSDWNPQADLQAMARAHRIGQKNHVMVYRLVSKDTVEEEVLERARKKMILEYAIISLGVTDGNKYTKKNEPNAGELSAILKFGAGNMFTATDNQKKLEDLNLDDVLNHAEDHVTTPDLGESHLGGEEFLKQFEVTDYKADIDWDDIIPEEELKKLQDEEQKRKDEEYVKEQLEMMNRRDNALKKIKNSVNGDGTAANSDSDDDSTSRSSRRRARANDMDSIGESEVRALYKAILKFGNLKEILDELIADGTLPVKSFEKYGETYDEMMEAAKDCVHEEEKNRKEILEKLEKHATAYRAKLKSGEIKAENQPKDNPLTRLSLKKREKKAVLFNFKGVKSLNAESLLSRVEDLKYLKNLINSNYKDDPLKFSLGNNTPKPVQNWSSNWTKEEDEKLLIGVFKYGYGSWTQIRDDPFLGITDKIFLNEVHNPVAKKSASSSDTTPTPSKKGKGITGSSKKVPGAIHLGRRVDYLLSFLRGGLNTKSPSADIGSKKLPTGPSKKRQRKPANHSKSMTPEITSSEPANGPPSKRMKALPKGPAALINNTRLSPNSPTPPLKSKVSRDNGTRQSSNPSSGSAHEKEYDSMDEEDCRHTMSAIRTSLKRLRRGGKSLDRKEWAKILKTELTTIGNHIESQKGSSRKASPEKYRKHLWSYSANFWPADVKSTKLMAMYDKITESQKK

Sialic acid-binding Ig-like lectin 9 (Homo sapiens), sequence (Q9Y336 whole entry): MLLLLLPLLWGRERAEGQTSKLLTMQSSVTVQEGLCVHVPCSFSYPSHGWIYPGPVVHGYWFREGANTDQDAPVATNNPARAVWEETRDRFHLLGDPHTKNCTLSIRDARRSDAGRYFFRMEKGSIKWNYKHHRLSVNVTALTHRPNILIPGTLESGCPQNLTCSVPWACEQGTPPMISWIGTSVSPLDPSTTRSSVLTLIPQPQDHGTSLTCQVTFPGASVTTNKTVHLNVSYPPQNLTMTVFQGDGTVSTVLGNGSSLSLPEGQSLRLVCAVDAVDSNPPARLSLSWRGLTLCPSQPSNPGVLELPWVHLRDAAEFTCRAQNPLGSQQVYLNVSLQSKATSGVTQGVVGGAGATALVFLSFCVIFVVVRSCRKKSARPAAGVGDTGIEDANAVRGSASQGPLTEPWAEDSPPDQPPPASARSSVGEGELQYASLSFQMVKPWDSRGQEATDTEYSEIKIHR
Protein translocase subunit SecA (Escherichia coli (strain K12)), sequence (P10408 whole entry): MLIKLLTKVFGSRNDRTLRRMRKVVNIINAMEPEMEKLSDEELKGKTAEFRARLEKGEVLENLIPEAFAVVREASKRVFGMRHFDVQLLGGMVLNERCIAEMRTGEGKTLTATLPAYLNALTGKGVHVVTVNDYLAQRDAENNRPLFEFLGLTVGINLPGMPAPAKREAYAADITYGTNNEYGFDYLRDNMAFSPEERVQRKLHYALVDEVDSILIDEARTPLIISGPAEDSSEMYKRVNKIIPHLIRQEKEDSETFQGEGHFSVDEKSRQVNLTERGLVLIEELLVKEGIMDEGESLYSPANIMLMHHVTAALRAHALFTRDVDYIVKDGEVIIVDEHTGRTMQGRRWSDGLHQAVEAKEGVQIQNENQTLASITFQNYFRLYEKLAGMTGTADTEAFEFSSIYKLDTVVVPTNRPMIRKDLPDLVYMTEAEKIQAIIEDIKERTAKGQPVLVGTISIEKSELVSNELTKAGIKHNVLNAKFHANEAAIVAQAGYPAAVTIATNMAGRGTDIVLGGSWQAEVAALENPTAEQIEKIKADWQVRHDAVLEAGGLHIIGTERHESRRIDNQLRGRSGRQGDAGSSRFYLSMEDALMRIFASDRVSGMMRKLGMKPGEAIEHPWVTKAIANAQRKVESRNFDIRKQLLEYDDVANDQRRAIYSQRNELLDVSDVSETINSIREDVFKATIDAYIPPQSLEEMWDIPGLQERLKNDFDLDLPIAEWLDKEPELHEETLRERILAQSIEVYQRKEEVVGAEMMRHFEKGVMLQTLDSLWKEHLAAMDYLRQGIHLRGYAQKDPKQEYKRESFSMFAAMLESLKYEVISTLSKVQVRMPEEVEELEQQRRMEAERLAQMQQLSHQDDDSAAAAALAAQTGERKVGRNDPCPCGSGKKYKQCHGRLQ

Row | Compound | Percent Effect [1] | Percent Effect [2] | Percent Effect [3] | Percent Effect [4] | Percent Effect [5] | Percent Effect [6] | Percent Effect [7] | Percent Effect [8] | Percent Effect [9] | Percent Effect [10] | Percent Effect [11]
1 | O=C(c1cncc(N2CCC3(CCNCC3)CC2)n1)N1CCCC1 | -4.3% | 18.7% | 1.16% | 15.6% | 5.94% | 33.9% | 23.7% | 12.9% | 7.1% | 21% | -13.4%
2 | CC(C)CC(=O)N1CCc2nc(N3CCOCC3)nc(NC(C)C)c2C1 | -4.18% | 2.67% | 12.4% | -0.324% | -1.57% | 2.56% | 2.03% | 8.78% | 9.57% | 14.1% | -8.4%
3 | CCOCC(O)CN1CCN(C(=O)c2ccc(OC)cc2F)CC1 (configuration not stated) | -4.94% | 18.2% | -0.292% | 4.59% | 1.87% | 2.85% | 0.676% | 13.6% | 7.77% | 14.6% | -9.36%
4 | CC(NCc1ccc(F)cc1)c1ccc(OCC(=O)NC2CC2)cc1 (configuration not stated) | -1.43% | 6.33% | 9.48% | -4.28% | -6.26% | -7.1% | 18% | 17% | 1.04% | 2.53% | -17.3%
5 | Cc1nc[nH]c1CN(C)CC1CCCN(CCc2ccc(Cl)cc2)C1 (configuration not stated) | 0.978% | -5.48% | 4.19% | 6.4% | 4.11% | 10.4% | 5.32% | 61.3% | 9.68% | 2.5% | -4.79%
6 | Cc1nn(C)c(N2CCOCC2)c1CNC1CCOc2ccccc21 (configuration not stated) | -4.35% | 10.1% | -4.31% | 8.19% | 1.04% | 0.38% | 2.54% | -11.4% | 7.39% | 11.4% | -3.12%
7 | CC(C)(C)OC(=O)N1CCCC[C@H]1C(=O)NCc1nccs1 | -0.685% | 0% | -2.33% | 5.11% | 5.18% | 16.6% | 0.944% | -20.1% | 4.3% | 8.64% | -4.5%
8 | COc1ccc(Cc2nnc(SC)o2)cc1OC | -4.8% | 0% | -3.66% | 1.57% | 6.72% | -1.56% | 8.72% | -12.7% | 3.83% | 11.1% | -3.69%
9 | O=C(NC1=NCCCN1c1ccc(Cl)cc1)c1cccc(Cl)c1 | -4.08% | -5.2% | 0.353% | -0.0638% | -6.39% | 1.38% | 15.1% | 3.87% | -5.38% | -8.64% | 0.69%
10 | COCCc1noc(CN(C)C2CCCN(c3ccc(C)nn3)C2)n1 (configuration not stated) | -2.39% | 2.67% | -6.26% | 0.801% | 3.41% | 1.56% | 11.9% | -8.02% | 4.92% | 6.17% | -2.05%
11 | COC(=O)CCNC(=O)C1CC(=O)N(C2CCCC2)C1 (configuration not stated) | -4.42% | -2.7% | -0.395% | -6.64% | -0.781% | -2.08% | 5.83% | -6.8% | 1.98% | 6.1% | -2.5%
12 | COC(=O)c1ccc(N2CCN(CCN3CCOCC3)C(C)C2)cc1 (configuration not stated) | -7.58% | 15.8% | -5.32% | 3.41% | -0.467% | -1.8% | 2.96% | -10.7% | 7.39% | 13.6% | -4.27%
13 | CC(=O)Nc1ncc(S(=O)(=O)Nc2ccc(F)cc2)s1 | -4.49% | 17.3% | -9.36% | -7.58% | 2.36% | -0.88% | 12.2% | 20.4% | 3.17% | 10.3% | -10.6%
14 | CCc1ccc(S(=O)(=O)Nc2c(C)cccc2C(=O)O)s1 | -6.89% | 5.26% | -2.41% | 7.53% | 2.71% | -2.16% | 3.64% | -1.38% | 2.46% | 6.17% | 2.56%
15 | Cc1nc(-c2ccccc2)n(CC(=O)N(C(C)C)C(C)C)n1 | -0.812% | 18.9% | -12.1% | 5.09% | 3.68% | -9.62% | 15.3% | 14.6% | 9.36% | 23.5% | -8.42%
16 | O=C(c1cnc(C2CC2)s1)N1CCCC(n2cccn2)C1 (configuration not stated) | -2.59% | 8.11% | -1.44% | -0.959% | -7.26% | -5.61% | 1.26% | 21% | 6.4% | 11.1% | -5.53%
17 | N#CCSCCCN1CCN(C(=O)c2ccc(Cl)cc2)CC1 | -6.76% | -8.22% | 6.65% | -5.18% | -3.37% | -25.9% | -2.83% | 4.5% | -2.08% | -3.7% | 7.74%
18 | Cc1nn2c(N3CCC(O)C3)cc(-c3ccccc3)nc2c1C (configuration not stated) | -2.08% | 16.4% | -7.6% | 7.31% | 2.58% | -1.6% | 12.6% | -0.188% | 7.29% | -82.7% | -3.57%
19 | Cc1ccc(NS(=O)(=O)CC2=NC(=O)n3cccc3C2=O)cc1 | -4.7% | -4% | -2.73% | 6.4% | 1.97% | -3.7% | 3.7% | -2.44% | -10.6% | -17.9% | -2.6%
20 | CC(=O)Nc1nc(C(=O)NC(C)c2ccc(F)cc2)cs1 (configuration not stated) | -2.72% | 15.6% | 16.6% | -7.49% | 6.76% | -9.05% | 11.1% | -15.4% | 8.57% | 21.2% | -24.3%
21 | COc1c(CNC2CCCc3ccccc32)c(C)nn1C (configuration not stated) | -7.16% | 21.6% | -16.2% | 24% | 4.79% | 2.23% | 12.4% | 7.25% | 2.15% | 13.6% | -5.73%
22 | COc1cc2ncn(CC(=O)NCCCN(C)C)c(=O)c2cc1OC | -1.85% | 1.33% | -1.58% | 0.564% | -8.84% | -3.35% | 7.76% | -4.68% | 4.23% | -53.9% | -7.79%
